Data reported in PMC5540273 (PLoS ONE, 2017).

tested on: STK39; conditions: concentration: 1 μM, replicates: in singlicate; n = 1
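Further: KINOMEscan kinase panel screen.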

Row | Compound | %Inh [%]
1 | Cl.c1ccc(-c2n[nH]cc2-c2ccnc(-c3ccc(CN4CCOCC4)cc3)c2)nc1 [GW776245] | 0
2 | Cc1nnc(-c2ccc3occ(-c4ccc(S(C)=O)cc4)c3c2)[nH]1 (centres unmarked) | 0
3 | Cn1ccc2ncnc(Oc3ccc(Nc4nc5ccccc5[nH]4)cc3)c21 | 0
4 | COc1cc2ncn(-c3cc(OCC4CCCO4)c(C(N)=O)s3)c2cc1OC (centres unmarked) [GSK204607] | 0
5 | Cc1cccc(-c2nc(-c3ccc(S(C)(=O)=O)cc3)sc2-c2ccnc(NCCc3ccccc3)c2)c1 | 1
6 | COC(=O)c1c(-c2ccccc2)c2cc(C(=O)O)ccc2c(=O)n1Cc1ccccc1 | 0
7 | Cl.Oc1ccc(-c2nc(-c3ccccc3)[nH]c2-c2ccncc2)cc1 [SB-428218] | 0
8 | CC(=O)Nc1nc2cnc(Nc3cc(NC(=O)c4cccc(CCC#N)c4)ccc3C)nc2s1 | 0
9 | O=C(Nc1n[nH]c2nc(-c3nccs3)c(Br)cc12)C1CCCC1 [SB-742609] | 21
10 | CCn1c(-c2ccccn2)nc2cnccc21 [SB-736398] | 31
11 | NC(=O)c1nnc2ccccc2c1N | 27
12 | COc1ccc(Nc2nccc(NCCNC(=O)Nc3ccccc3F)n2)cc1 [GSK1379901] | 10
13 | Cc1cc(N2Cc3ccccc3C2)nc(Nc2ccc(S(=O)(=O)N3CCOCC3)cc2)n1.Cl [GSK1669917] | 0
14 | CC1=C(C(=O)Nc2cc3cn[nH]c3cc2F)C(c2ccc(C(F)(F)F)cc2)CC(=O)N1 (centres unmarked) [GSK429286] | 20
